# In the library only some 28% were active in any assay of this set; here they are far more common.
# CYP2C19 activ – cytochrome P450 2C19 (human) activation | recombinant CYP2C19, luciferin-H EGE luminescence; hits give high values; 0 = fully inhibited enzyme, 1 = untreated enzyme | activation factor at 5 µM | 96,000 tested, under 10 active | AID 1025;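 active means activation factor of at least 2 at 5 µM in the primary screen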;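 further: 0 = wells with 2.5 mM tranylcypromine and 1 = vehicle-only wells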
# Target sequence (P33261 whole entry, looked up): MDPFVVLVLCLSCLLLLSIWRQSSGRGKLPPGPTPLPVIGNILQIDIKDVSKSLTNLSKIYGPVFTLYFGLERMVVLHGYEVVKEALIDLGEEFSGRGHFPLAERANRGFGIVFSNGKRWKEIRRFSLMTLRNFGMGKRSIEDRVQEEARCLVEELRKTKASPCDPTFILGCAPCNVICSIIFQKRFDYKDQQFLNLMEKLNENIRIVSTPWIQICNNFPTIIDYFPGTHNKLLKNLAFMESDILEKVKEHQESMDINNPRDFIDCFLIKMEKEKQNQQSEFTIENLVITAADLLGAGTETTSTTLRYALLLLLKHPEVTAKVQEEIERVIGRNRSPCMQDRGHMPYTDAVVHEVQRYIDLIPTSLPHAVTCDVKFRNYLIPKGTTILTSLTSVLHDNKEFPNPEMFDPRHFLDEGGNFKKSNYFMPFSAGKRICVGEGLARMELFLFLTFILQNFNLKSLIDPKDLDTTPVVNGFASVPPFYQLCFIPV
# CD11b adhes inh – CD11b/CD18-fibrinogen binding inhibition; P05107+P11215; K562 CD11b/CD18 adhesion to fibrinogen, ATPlite luminescence; Mn2+ added to activate the integrin; inhibition, % at 10 µM; 0.54% of 93,000 active; AID 1497;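 active means primary inhibition of 50% or more at 10 µM, then 40% or more on retest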
# CYP2C9 inh – blocks human cytochrome P450 2C9. P11712. CYP2C9 Supersomes, luciferin-H conversion, luminescence. inhibition, % at 5 µM. 20% of 96,000 active. AID 777;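 active means blocking of liver enzyme CYP2C9 beyond about 50% at 5 µM, limit read from the data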
# CYP2C9 activ – increases human cytochrome P450 2C9 activity | recombinant CYP2C9, luciferin-H conversion, luminescence; hits give high values; factor 1 = untreated enzyme, 0 = blocked | activation factor at 5 µM | 1.4% of 96,000 active;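 active means activation factor of 2 or more for CYP2C9 at a 5 µM dose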;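 further: 0 = sulfaphenazole-blocked wells and 1 = vehicle-only wells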
# CYP2C19 inh – inhibitors of human CYP2C19; P33261; CYP2C19 Supersomes, luciferin-H EGE luminescence, 30 min; inhibition, % at 5 µM; 21% of 96,000 active; AID 778;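 active means CYP2C19 inhibition above a set limit at 5 µM in the primary screen, cut at about 50% in these data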;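 further: plate controls were negative control wells for no effect and 2.5 mM tranylcypromine positive control for full effect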
# CD11b adhes enh – increases human CD11b/CD18 adhesion to fibrinogen; activation, % at 10 µM; K562 CD11b/CD18 adhesion to fibrinogen, ATPlite luminescence; 0.07% of 93,000 active; AID 1499; P05107+P11215;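 active means 10 µM primary screen giving 50% or more activity, confirmed by 40% or more on retest at that dose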
# Starred values were filed as active, the others as inactive; . = no result shown.
SMILES,CYP2C19 activ,CD11b adhes inh,CYP2C9 inh,CYP2C9 activ,CYP2C19 inh,CD11b adhes enh
O=c1c2ccccc2c(/C=N/n2cnnc2)c(O)n1-c1ccccc1,0.9,.,61*,0.4,6,.
COc1ccc(-n2c(SCC#N)nc3ccccc3c2=O)cc1,0.9,0,68*,0.3,11,-7
O=C(NC12CC3CC(CC(C3)C1)C2)c1cncc(O)c1,0.9,-53,13,0.9,14,1
CCCCC(=O)Nc1cccc(-c2nn3c(C)nnc3s2)c1,0.9,3,17,0.8,14,1
Cc1cccc2c1-c1sc(C(=O)Nc3nccs3)cc1CO2,1,-10,21,0.8,0,-2
O=C(CS(=O)(=O)c1ccccc1)Nc1nc(-c2ccccc2)cs1,0.2,9,98*,0,76*,3
Cc1ccc(C)c(/C=N/NC(=S)NCCc2ccccc2)c1,1,-35,9,0.9,0,-2
COCCN(C(=O)c1cccc(OC)c1)c1nnc(-c2ccncc2)s1,0,-11,80*,0.2,100*,-3
CCOC(=O)C1CCCN(c2cc(=O)n(Cc3ccc(F)cc3)c(=O)[nH]2)C1 (stereo not drawn),1,0,5,1,3,1
CCOC(=O)c1cnc2sc3c(n2c1=O)CCCC3,0.9,21,-24,1.2,8,-2
COc1ccc(C(c2nnnn2C2CCCC2)N2CCC(C(N)=O)CC2)c(OC)c1 (stereo not drawn),0.9,-11,4,1,6,1
Cn1c(C(=O)NCc2ccccc2)cc2oc3ccccc3c21,0.5,5,91*,0.1,52*,-1
Cn1c(CNC(=O)Nc2ccccc2Cl)nnc1SCc1ccccc1,0.4,2,32,0.7,64*,0
Cc1ccc(C2=Nc3ccccc3NC(C)(c3ccc(C)o3)C2)o1 (stereo not drawn),0.1,-18,69*,0.3,95*,0
CCOC(=O)c1ccc2c(c1)nc(SCC(=O)N1CCCCC1)n2CC,0.2,6,88*,0.1,78*,3
CCNS(=O)(=O)c1c(C)cc(N2CCCC2=O)cc1C,0.8,-12,50,0.5,24,1
CNc1cccccc1=S,1,-11,11,0.9,0,-3
CC1C(=O)CC(c2ccccc2)NC1c1ccccc1 (stereo not drawn),0.2,-45,33,0.7,82*,-1
COC(=O)c1ccccc1NC(=S)NC(NC(=O)c1ccco1)C(Cl)(Cl)Cl (stereo not drawn),0.6,.,88*,0.1,42,.
CC1CCN(CCCNC(=O)c2cn(C)c3ccc(S(=O)(=O)N4CCCC4)cc3c2=O)CC1,0.9,-22,7,0.9,10,-2
N#Cc1ccccc1NC(=O)COC(=O)c1ccc(S(=O)(=O)N2CCCC2)cc1,1,-13,33,0.7,2,-3
CC(C)Oc1ccc2ccccc2c1C=O,0.8,2,21,0.8,21,-3
O=C1CC(N(Cc2ccco2)C(=O)Nc2ccc(F)cc2)C(=O)N1c1ccc(F)cc1 (stereo not drawn),0.2,3,52*,0.5,80*,0
CCOc1cc(S(=O)(=O)NCC2OCCc3ccccc32)c(OCC)cc1-n1cnnn1 (stereo not drawn),0.7,-7,51*,0.5,32,0
O=C(CCCc1nc2ccccc2s1)NC(c1ccccc1)c1ccccc1,.,-1,.,.,.,-3
SMILES,CYP2C19 activ,CD11b adhes inh,CYP2C9 inh,CYP2C9 activ,CYP2C19 inh,CD11b adhes enh
C=CCc1ccccc1OCC(O)CN1CCN(Cc2ccc3c(c2)OCO3)CC1 (stereo not drawn),0.5,-14,41,0.6,48,2
C[C@H](N)c1nnc(SCC(=O)N(C)C)o1,1,-18,12,0.9,4,7
COC(=O)c1ccc2c(c1)C(C)(C)C(/C=C/c1ccccc1O)=[N+]2C,0.6,.,59*,0.4,42,.
CC1CCCC(C)N1CCNC(=O)Nc1ccc(Cl)cc1 (stereo not drawn),0.9,-3,1,1,14,-3
Cc1ccc(C)c(S(=O)(=O)N2CCN(C(=O)c3cnccn3)CC2)c1,0.5,-10,51*,0.5,51*,-4
Cn1c(CCNC(=O)c2ccco2)nc2cc(NS(=O)(=O)c3ccc(Cl)cc3)ccc21,0.1,-10,98*,0,89*,-4
Cc1ccc(S(=O)(=O)Cc2ccc(C(=O)NCc3ccc4c(c3)OCO4)o2)cc1,0.2,15,98*,0,84*,-3
O=C(CCN1C(=O)COc2ccccc21)NCCC1=CCCCC1,0.4,.,9,0.9,63*,.
Cn1ncc(C#N)c1/N=C/N(Cc1ccccc1)Cc1ccccc1,0,10,99*,0,95*,3
COc1cc(C(=O)O/N=C2/C=C(C)C(=O)C=C2C)cc(OC)c1OC,.,6,.,.,.,-2
CC1CCCN(c2nc3ccccc3nc2C(C#N)C(=O)OC2CCCCC2)C1 (stereo not drawn),1,11,17,0.8,3,-2
Cc1ccc(C)c(C(=O)c2c(C)nc3sccn23)c1,0.1,-6,50,0.5,95*,-1
CCn1c(N)c(C(=O)NC)sc1=S,0.5,67,50*,0.5,52*,-7
O=C1Nc2ccccc2/C1=C\c1cccn1-c1ccc(OC(F)(F)F)cc1,0.9,-8,87*,0.1,11,-1
CCOC(=O)N1CCN(C(=O)c2ccc3c(c2)NC(=O)C(N2CCOCC2)S3)CC1 (stereo not drawn),0.8,6,7,0.9,15,-3
CSc1ccc(-c2nc(CSCC(=O)NCCCN3CCOCC3)c(C)o2)cc1,0.4,-25,29,0.7,56*,-1
CCc1cc2c3c(c1)C1(C(=O)N3C(C)(C)CC2C)C(C#N)=C(N)N2C(=C1C#N)Nc1ccccc12 (stereo not drawn),.,1,.,.,.,-4
COC(=O)c1cn(N(C)c2ncc(C(F)(F)F)cc2Cl)c(=O)c2ccccc12,0,-7,100*,0,98*,0
CCSc1nnc(NC(=O)CSc2nc(CC)nc3c2c(=O)n(C)c(=O)n3C)s1,0.7,7,28,0.7,29,3
Cc1nc2c(c(=O)n1Cc1ccccc1Cl)c1nc3ccccc3nc1n2Cc1ccco1,1,7,52*,0.5,4,56
CN(C(=O)Nc1ccc(Cl)cc1Cl)[C@H]1c2cc(Br)ccc2OC[C@H]1CO,0.6,29,87*,0.1,41,-2
CCC(Sc1nnc(C)s1)C(=O)Nc1nccs1 (stereo not drawn),0.6,-2,25,0.8,35,2
COc1cc(S(=O)(=O)N2CCC(O)(c3cccc(C(F)(F)F)c3)CC2)ccc1-n1cnnn1,0.7,-6,64*,0.4,32,4
Cn1c(=O)oc2cc(S(=O)(=O)N3CCOCC3)ccc21,1.3,-8,-32,1.3,-28,3
O=C(/C=C/c1ccccc1)NC(NC(=S)Nc1cc(Cl)ccc1Cl)C(Cl)(Cl)Cl (stereo not drawn),0.7,.,87*,0.1,28,.
COc1ccc(NS(=O)(=O)c2cc(C)ccc2NC(=O)c2cc(C)oc2C)cc1,0.3,39,24,0.8,71*,-2
O=C(CC1CCCC1)Nc1nnc(C2CC2)s1,0.5,-10,17,0.8,52*,-3
